Source: PubChem BioAssay
Results filed as inconclusive are left out. Calls of active or inactive are those of the source.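 Rule for the calls, unless noted: active = viability at or below 27.92% in each of two runs, the all-compound median minus 4 SD; inconclusive = no clear call, values can overlap the other calls; inactive = the rest.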

Columns and labels:
[1] = molecular target: Pantothenate synthetase (Mycobacterium tuberculosis (strain ATCC 25618 / H37Rv)) (UniProt P9WIL5); assay: Recombinant Mtb pantothenate synthetase (PanC) inhibitors, coupled enzyme, confirmatory (AID 375; call rule not given here;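 note: 0% = full reaction with vehicle and 100% = no enzyme background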); details: coupled enzyme assay; at 10 µM, stronger effect = higher value
Pantothenate synthetase (Mycobacterium tuberculosis (strain ATCC 25618 / H37Rv)), sequence (P9WIL5 whole entry, looked up): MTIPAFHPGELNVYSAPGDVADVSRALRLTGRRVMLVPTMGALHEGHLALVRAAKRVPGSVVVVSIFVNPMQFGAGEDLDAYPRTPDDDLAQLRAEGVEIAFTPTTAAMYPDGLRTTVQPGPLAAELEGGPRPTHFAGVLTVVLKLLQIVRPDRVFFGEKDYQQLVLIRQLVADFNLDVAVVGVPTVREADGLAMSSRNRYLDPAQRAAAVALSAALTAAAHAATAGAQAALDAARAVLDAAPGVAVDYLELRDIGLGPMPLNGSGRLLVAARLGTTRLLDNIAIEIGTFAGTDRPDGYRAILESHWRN

[2] = reducers of endogenous Her2 protein level, primary screen, SKBR3 breast tumor cells, AlphaScreen, ATP viability (AID 461;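 active = Her2 level under about 52% in both replicate screens, with viability over 70% of control, limit read from the data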;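 for Her2 level: lower value means less Her2 protein in the cells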;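 for viability: percent of carrier control wells set as 100% viability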); details: 18-24 h, measured here: SKBR3 viability, ATP luminescence, at 10 µM
[3] = molecular target: Receptor tyrosine-protein kinase erbB-2 (Homo sapiens) (UniProt P04626); assay: as above; details: 18-24 h, at 10 µM, stronger effect = lower value
Receptor tyrosine-protein kinase erbB-2 (Homo sapiens), sequence (P04626 whole entry, looked up): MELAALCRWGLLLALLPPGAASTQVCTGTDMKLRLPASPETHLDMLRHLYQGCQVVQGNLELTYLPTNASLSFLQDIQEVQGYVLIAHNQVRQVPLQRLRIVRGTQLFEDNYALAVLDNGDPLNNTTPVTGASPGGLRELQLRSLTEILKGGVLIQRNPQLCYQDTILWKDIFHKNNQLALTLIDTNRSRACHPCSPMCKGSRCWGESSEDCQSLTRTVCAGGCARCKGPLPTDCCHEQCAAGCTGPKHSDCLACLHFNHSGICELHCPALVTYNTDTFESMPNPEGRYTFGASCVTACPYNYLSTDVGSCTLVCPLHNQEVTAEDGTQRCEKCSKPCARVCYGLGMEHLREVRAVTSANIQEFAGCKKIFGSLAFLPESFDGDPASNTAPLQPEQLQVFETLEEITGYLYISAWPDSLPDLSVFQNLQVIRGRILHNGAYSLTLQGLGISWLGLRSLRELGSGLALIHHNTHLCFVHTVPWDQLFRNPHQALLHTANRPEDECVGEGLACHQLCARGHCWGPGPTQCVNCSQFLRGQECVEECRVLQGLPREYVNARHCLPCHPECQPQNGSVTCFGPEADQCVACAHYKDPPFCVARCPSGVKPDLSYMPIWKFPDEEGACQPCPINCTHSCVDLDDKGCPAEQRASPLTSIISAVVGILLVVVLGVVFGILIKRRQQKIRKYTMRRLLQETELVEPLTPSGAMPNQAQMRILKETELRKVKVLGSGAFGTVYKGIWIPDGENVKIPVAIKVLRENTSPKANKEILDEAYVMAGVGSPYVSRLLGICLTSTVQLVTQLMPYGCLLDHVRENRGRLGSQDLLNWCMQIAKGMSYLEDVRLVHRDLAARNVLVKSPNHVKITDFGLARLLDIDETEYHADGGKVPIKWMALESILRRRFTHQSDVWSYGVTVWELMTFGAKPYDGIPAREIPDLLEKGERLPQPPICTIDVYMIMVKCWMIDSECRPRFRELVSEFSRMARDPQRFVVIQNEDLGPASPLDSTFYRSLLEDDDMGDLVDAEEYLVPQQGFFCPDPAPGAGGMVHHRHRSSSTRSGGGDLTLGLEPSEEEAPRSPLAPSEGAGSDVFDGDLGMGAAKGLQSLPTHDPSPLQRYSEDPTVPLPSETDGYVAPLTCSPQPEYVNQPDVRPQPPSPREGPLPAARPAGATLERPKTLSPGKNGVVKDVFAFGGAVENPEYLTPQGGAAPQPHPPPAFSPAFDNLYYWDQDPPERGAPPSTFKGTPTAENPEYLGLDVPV

[4] = SK-BR-3 cell growth inhibitors, pilot screen, 24 h, human (AID 572;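 active = viability at or below 10% of carrier control in both of two separate runs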;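 note: compound exposure lasted between 18 and 24 h rather than exactly 24 h; 100% = carrier-treated control wells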); details: SK-BR-3 viability, CellTiter-Glo luminescence, at 10 µM, stronger effect = lower value
[5] = HUVEC growth inhibition – cell-based, human, primary screen (AID 575;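 active = viability at or below 30% in both replicate assays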;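 note: 100% = median of untreated cell wells with 0.1% DMSO on each plate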); details: HUVEC proliferation, CellTiter-Glo luminescence, 72 h; at 10 µM; stronger effect = lower value
[6] = growth inhibitors of H69AR lung tumor, primary screen, human, duplicate replicates (AID 580;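 active = viability at or under a set limit in both replicates, limit being median viability minus 3 SD, cut at about 48% in these data, passing the limit was not always enough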;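 note: 100% = mean luminescence of untreated wells and 0% = no signal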); details: H69AR lung tumor cells viability, ATP luminescence, 72 h; at 10 µM; stronger effect = lower value
[7] = reversal of MRP1-mediated doxorubicin resistance, pilot screen, H69AR cells, doxorubicin co-treatment (AID 601;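 active = viability loss from added drug above about 55%, and viability with drug at most 40%, in both replicates, limit read from the data, passing the limit was not always enough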); details: CellTiter-Glo, 72 h, at 10 µM; for differential viability (reversal): stronger effect = higher value
[8] = 384-well plate pilot, post-Golgi transport modulator project, inhibition of yeast transport mutant growth (AID 636; in the data active = inhibition above about 31%); details: absorbance 615 nm, about 18 h, stronger effect = higher value
[9] = growth suppression of yeast trafficking mutant, preliminary HTS, modulators of trafficking downstream of Golgi apparatus project, 1536-format plate, OD 615 nm (AID 637; in the data active = inhibition above about 30%); details: yeast transport mutant growth, absorbance 615 nm, 18 h; stronger effect = higher value
[10] = OD615 S. cerevisiae growth inhibition, permissive medium, pilot counter-assay, permissive growth control for S. cerevisiae lifespan shortening project (AID 705;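 active = growth inhibition above 25% in both replicates, a cutoff set 3 SD above the mean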); details: OD615, 24 h, at 10 µM, stronger effect = higher value
[11] = Restrictive medium S. cerevisiae growth inhibition, OD615, pilot screen of yeast lifespan reduction project, restrictive growth control (AID 706;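 active = growth inhibition above a set limit, 3 SD over mean compound inhibition, in both replicates, cut at about 43% in these data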;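 note: modified DeaD lifespan yeast strain shifted to restrictive glucose medium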); details: OD615, 48 h, at 10 µM, stronger effect = higher value
[12] = viability gain of MRP-1-high H69AR cells under doxorubicin, pilot screen, MRP-1 activator project, CellTiter-Glo, duplicate (AID 807;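 active = viability increase at or above a cutoff of the median across tested compounds plus 3 SD, cut at about 8.5% in these data, passing the limit was not always enough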;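 note: compound pretreatment 18-22 h then 72 h combined with doxorubicin; 0% = doxorubicin alone and 100% = vehicle without doxorubicin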); details: H69AR viability with doxorubicin, CellTiter-Glo luminescence; at 10 µM; stronger effect = higher value
[13] = growth suppression of beta-catenin knockout HCT116, pilot screen, human colon tumor cells (AID 823;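 active = cell viability at or below a set limit in both duplicate runs, the limit being the all-compound median minus 4 SD, cut at about 23% in these data, passing the limit was not always enough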;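 note: 0% = wells killed by 20 µM Hyamine and 100% = untreated DMSO cell wells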); details: CellTiter-Glo, 60 h, at 10 µM, stronger effect = lower value
[14] = growth suppression of PTEN-deleted HCT116, pilot screen, cell-based, HCT116 clonal line, CellTiter-Glo (AID 824); details: 60 h, at 10 µM, stronger effect = lower value;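 note: 0% = 20 µM Hyamine control and 100% = vehicle cell control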
[15] = inhibitors of the yeast RAM network, pilot screen, dse1pr::URA3 reporter, 5-FOA selection (AID 869;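 active = inhibition over a set limit, the all-compound mean plus 3 SD, in both replicate runs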;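 note: 0% = DMSO wells with no growth and 100% = 10 µM 1-NA-PP1 with full growth; RAM network block rescues cells from 5-FOA so hits raise OD615 growth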); details: S. cerevisiae dse1pr::URA3 5-FOA growth, OD615, 2 d, at 10 µM, stronger effect = higher value
[16] = RAM signaling pathway blockade in yeast – S. cerevisiae, Pdr1DBD-CYC8 efflux-inhibited sensitized strain, primary screen (AID 1298;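 active = RAM network inhibition above 8.4% in each of two replicates, 3 SD over the compound average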;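 note: 0% = DMSO untreated cells without growth and 100% = 10 µM 1-NA-PP1 full growth; higher means more yeast growth rescued from 5-FOA killing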); details: S. cerevisiae cbk1-as DSE1-URA3 strain, 5-FOA growth OD615, 2 d; at 50 µM; stronger effect = higher value
[17] = H69AR cells + 2 uM doxorubicin, measured here: viability with 2 uM doxorubicin, stronger effect = lower value
[18] = H69AR cells, compound alone cytotoxicity

| SMILES | inhibition [1] | viability [2] [%] | Her2 level [3] | viability [4] | viability [5] | viability [6] | differential viability (reversal) ([7]; H69AR cells + 2 uM doxorubicin) | viability [7, 17] [%] | viability [7, 18] [%] | inhibition [8] | inhibition [9] | growth inhibition [10] | growth inhibition [11] | viability increase [12] | viability [13] | viability [14] | inhibition [15] | RAM network inhibition [16] |
| --- | --- | --- | --- | --- | --- | --- | --- | --- | --- | --- | --- | --- | --- | --- | --- | --- | --- | --- |
| CC(=O)Nc1ccc(OC(=O)c2ccccc2N)cc1 | 0% (inactive) | 100 | 118% (inactive) | 100% (inactive) | 93.5% (inactive) | 99.3% (inactive) | 9.29% (inactive) | 90.1 | 99.3 | -0.13% (inactive) | -9.5% (inactive) | -7.19% (inactive) | -9.05% (inactive) | 1.42% (inactive) | 107% (inactive) | 102% (inactive) | 1.02% (inactive) | 0.27% (inactive) |
| CN1C(=O)C(Cc2cccc3ccccc23)C(=O)N(C)C1=O | 6% (inactive) | 73.5 | 94% (inactive) | 73.5% (inactive) | 95.4% (inactive) | 85.2% (inactive) | -7.14% (inactive) | 92.4 | 85.2 | -5.81% (inactive) | 0.98% (inactive) | -20.9% (inactive) | -4.64% (inactive) | -2.39% (inactive) | 92.5% (inactive) | 89.7% (inactive) | 0.305% (inactive) | 1.47% (inactive) |
| CC(C)NS(=O)(=O)c1ccc(OCC(=O)N2CCN(C)CC2)cc1 |  |  |  |  |  |  |  |  |  |  |  | -11.8% (inactive) | -2.15% (inactive) | -0.3% (inactive) | 96.3% (inactive) | 102% (inactive) | 1.13% (inactive) | 3.6% (inactive) |
| O=C(C(Cc1ccccc1)NS(=O)(=O)c1ccc(F)cc1)N1CCC2(CC1)OCCO2 (stereo unspecified) | 0% (inactive) |  |  | 95% (inactive) | 94.2% (inactive) | 79% (inactive) | 15.6% (inactive) | 63.4 | 79 | -0.13% (inactive) | -0.16% (inactive) | -6.55% (inactive) | -17.2% (inactive) | -3.5% (inactive) | 95.4% (inactive) | 93.5% (inactive) | -0.725% (inactive) | 0.31% (inactive) |
| CN(C(=O)Oc1cccc2cccnc12)c1ccccc1 |  |  |  |  |  |  |  |  |  |  |  | -2.11% (inactive) | 3.21% (inactive) | -0.61% (inactive) | 91% (inactive) | 90.1% (inactive) | 0.415% (inactive) | 2.67% (inactive) |
| O=C(CN1CC(c2ccccc2)CC1=O)Nc1ccccc1 (stereo unspecified) |  |  |  |  |  |  |  |  |  |  |  | -20.4% (inactive) | -12.7% (inactive) | -1.8% (inactive) | 106% (inactive) | 95.4% (inactive) | 1.06% (inactive) | 4.01% (inactive) |
| COC(=O)c1ccc(CN2CCN(Cc3ccccc3)CC2)cc1 |  |  |  |  |  |  |  |  |  |  |  | -18.9% (inactive) | -15.9% (inactive) | -1.15% (inactive) | 94.5% (inactive) | 90.8% (inactive) | 1.31% (inactive) | 1.37% (inactive) |
| CCCCP(=O)(O)c1ccccc1 |  |  |  |  |  |  |  |  |  |  |  | -5.46% (inactive) | -11.7% (inactive) | -0.51% (inactive) | 101% (inactive) | 95.4% (inactive) | 1.03% (inactive) | 3.03% (inactive) |
| O=C(CN1CCOCC1)c1ccc2cc[nH]c2c1 |  |  |  |  |  |  |  |  |  |  |  | -10.7% (inactive) | -1.26% (inactive) | 0.03% (inactive) | 105% (inactive) | 108% (inactive) | 0.035% (inactive) | 1.57% (inactive) |
| COc1cccc(OCC(=O)N2CCN(C)CC2)c1 |  |  |  |  |  |  |  |  |  |  |  | 5.64% (inactive) | 11.5% (inactive) | 0.31% (inactive) | 99.8% (inactive) | 102% (inactive) | 0.505% (inactive) | 0.31% (inactive) |
| CC(C)CC1C(C#N)=C(N)Oc2c1c(=O)oc1ccccc21 (stereo unspecified) |  |  |  |  |  |  |  |  |  |  |  | -12.7% (inactive) | -16.4% (inactive) | -0.17% (inactive) | 102% (inactive) | 99.8% (inactive) | 1.71% (inactive) | 8.07% (inactive) |
| Cc1ccc2c(c1)C1CN(C)CCC1N2C(=O)Cn1nnc(-c2ccccc2F)n1 (stereo unspecified) |  |  |  |  |  |  |  |  |  |  |  | 6.06% (inactive) | -9.18% (inactive) | -5.58% (inactive) | 85.2% (inactive) | 83.8% (inactive) | 0.18% (inactive) | 3.31% (inactive) |
| COP(=S)(OC)SCN1C(=O)c2ccccc2C1=O |  |  |  |  |  |  |  |  |  |  |  | 14% (inactive) | 26.2% (inactive) | -4.23% (inactive) | 94.2% (inactive) | 84.9% (inactive) | 1.48% (inactive) | 3.76% (inactive) |
| CCC(=O)N1CC(=O)Nc2ccc(F)cc2C1c1ccccc1 (stereo unspecified) |  |  |  |  |  |  |  |  |  |  |  | -9.43% (inactive) | -11.4% (inactive) | -1% (inactive) | 92.2% (inactive) | 90.9% (inactive) | 2.25% (inactive) | 3.64% (inactive) |
| COc1cc(CC2C(=O)N(C)C(=O)N(C)C2=O)ccc1OCc1ccccc1 |  |  |  |  |  |  |  |  |  |  |  | -12.6% (inactive) | -5.52% (inactive) | 0.67% (inactive) | 96.9% (inactive) | 95.8% (inactive) | 0.87% (inactive) | 5.72% (inactive) |
